Reference: PubChem BioAssay
Activity calls are given as the source filed them. Unless noted, how the calls were made is not given here.

Experiments:
[1] = compound effects on lung adenocarcinoma cell viability – A549, calcein-AM fluorescence, 48 h, basal, profiling panel (AID 1162); conditions: higher = more signal; further: test concentration not given here
[2] = compound effects on differentiated 3T3-L1 adipocyte viability – cell-based, 3T3-L1 adipocytes, calcein-AM fluorescence, 48 h, basal, profiling panel (AID 1163); conditions: 3T3-L1 adipocytes viability, higher = more signal; further: test concentration not given here
[3] = compound effects on hepatocellular carcinoma cell viability – HepG2, calcein-AM fluorescence, 48 h, basal, profiling panel (AID 1164); conditions: higher = more signal; further: test concentration not given here
[4] = compound effects on multiple myeloma cell viability – MM1S, calcein-AM fluorescence, 48 h, basal, profiling panel (AID 1165); conditions: higher = more signal; further: test concentration not given here
[5] = calcein-AM signal in unstimulated myeloma cells – cell-based, calcein-AM fluorescence, 48 h, PK04 Diversity Set, profiling panel (AID 1166); conditions: RPMI8226 myeloma viability, higher = more signal;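 further: cells grown under basal conditions without added stimulus; test concentration not given here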
[6] = JC-1 mitochondrial signal, unstimulated HepG2 cells – cell-based, JC-1 fluorescence, 24 h, 100 nL compound, profiling panel (AID 1167); conditions: HepG2 mitochondrial potential, higher = more signal; further: test concentration not given here
[7] = JC-1 mitochondrial signal, unstimulated adipocytes – cell-based, JC-1 fluorescence, 3T3-L1 adipocytes, 24 h, 100 nL compound, profiling panel (AID 1168); conditions: JC-1 mitochondrial fluorescence, higher = more signal, called active from +8 up or from −8 down; further: test concentration not given here
[8] = JC-1 mitochondrial signal, unstimulated myeloma cells – cell-based, JC-1 fluorescence, RPMI8226, 24 h, 100 nL compound, profiling panel (AID 1169); conditions: JC-1 mitochondrial potential fluorescence, higher = more signal; further: test concentration not given here
[9] = JC-1 mitochondrial signal, unstimulated MM1S myeloma – cell-based, JC-1 fluorescence, 24 h, 100 nL compound, profiling panel (AID 1170); conditions: MM1S mitochondrial potential, higher = more signal; further: test concentration not given here
[10] = resazurin metabolic signal in A549 cells – cell-based, resazurin fluorescence, 24 h, PK04 Diversity Set, profiling panel (AID 1171); conditions: A549 viability, higher = more signal, called active from +8 up or from −8 down; further: test concentration not given here
[11] = resazurin metabolic signal in HepG2 cells – cell-based, resazurin fluorescence, 24 h, PK04 Diversity Set, profiling panel (AID 1172); conditions: HepG2 viability, higher = more signal; further: test concentration not given here
[12] = budding yeast growth changes without added modifier – OD600, strain BY4716, 24 h, basal condition, primary screen (AID 1173); conditions: S. cerevisiae BY4716 growth, OD600, 24 h; higher = more signal, called active from +8 up or from −8 down
[13] = viability profiling in MM1S myeloma cells – cell-based, resazurin fluorescence, basal, 24 h, PK04 Diversity Set, profiling panel (AID 1174); conditions: higher = more signal, called active from +8 up or from −8 down; further: test concentration not given here
[14] = target: Dihydroorotate dehydrogenase (quinone), mitochondrial (Plasmodium falciparum (isolate 3D7)) (UniProt Q08210); experiment: inhibition of P. falciparum DHODH – biochemical, C-terminal His tag, absorbance 600 nm, primary screen (AID 1175); conditions: PfDHODH enzyme, DCIP absorbance 600 nm; higher = more signal, called active from +8 up or from −8 down;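 further: recombinant parasite enzyme with a five histidine tag at its C terminus; test concentration not given here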
Chain of Dihydroorotate dehydrogenase (quinone), mitochondrial (Plasmodium falciparum (isolate 3D7)) (Q08210 whole entry, looked up): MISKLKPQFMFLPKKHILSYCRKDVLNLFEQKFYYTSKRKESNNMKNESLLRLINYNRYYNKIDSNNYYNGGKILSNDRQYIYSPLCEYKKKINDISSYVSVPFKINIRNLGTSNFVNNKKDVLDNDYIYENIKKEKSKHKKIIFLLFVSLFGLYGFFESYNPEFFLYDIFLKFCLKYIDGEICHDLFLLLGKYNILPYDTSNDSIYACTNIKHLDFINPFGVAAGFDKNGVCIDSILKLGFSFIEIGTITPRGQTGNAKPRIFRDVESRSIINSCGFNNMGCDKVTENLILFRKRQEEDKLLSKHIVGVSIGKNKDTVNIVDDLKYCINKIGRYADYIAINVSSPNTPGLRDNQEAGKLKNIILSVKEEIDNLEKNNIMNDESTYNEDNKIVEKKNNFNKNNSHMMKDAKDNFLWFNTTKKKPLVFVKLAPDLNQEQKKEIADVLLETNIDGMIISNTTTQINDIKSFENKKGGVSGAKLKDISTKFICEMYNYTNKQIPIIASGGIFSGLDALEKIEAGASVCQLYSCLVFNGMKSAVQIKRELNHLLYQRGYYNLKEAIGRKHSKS

[15] = inhibition of PAO1 biofilm formation – strain PAO1, LB-PBS medium, absorbance 600 nm, primary screen (AID 1176); further: test concentration not given here; conditions: P. aeruginosa PAO1 growth/biofilm, A600, 12 h; higher = more signal
[16] = growth modulation of vineyard yeast isolate – strain RM11-1a, OD600, basal, 24 h, primary screen (AID 1177);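 further: cultures grown under basal conditions with no added stressor; test concentration not given here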; conditions: S. cerevisiae RM11-1a growth, OD600, 24 h; higher = more signal, called active from +8 up or from −8 down
[17] = growth of efflux-deficient E. coli DRC39 – strain DRC39, OD650, 24 h, E. coli filamentation inducers, primary screen (AID 1178);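 further: growth measured as culture turbidity by optical density at 650 nm; test concentration not given here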; conditions: E. coli DRC39 acrAB, higher = more signal, called active from +8 up or from −8 down
[18] = growth of efflux-deficient E. coli DRC39 – strain DRC39, OD650, 48 h, E. coli filamentation inducers, primary screen (AID 1179);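 further: screen aims at cell division blockers that make cells filament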; conditions: E. coli DRC39 delta-acrAB growth, higher = more signal, called active from +8 up or from −8 down
[19] = viability profiling in RPMI8226 myeloma cells – cell-based, resazurin fluorescence, basal, 24 h, PK04 Diversity Set, profiling panel (AID 1180); conditions: higher = more signal;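 further: RPMI8826 multiple myeloma cell line at 5000 cells per well; test concentration not given here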
[20] = target: E3 ubiquitin-protein ligase XIAP (Homo sapiens) (UniProt P98170); experiment: small molecules binding XIAP protein – biophysical, small-molecule microarray, fluorescence 635 nm, primary screen (AID 1181); conditions: higher = more signal;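 further: score merges 667 nm emission and signal to noise over triplicate slides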
Chain of E3 ubiquitin-protein ligase XIAP (Homo sapiens) (P98170 whole entry, looked up): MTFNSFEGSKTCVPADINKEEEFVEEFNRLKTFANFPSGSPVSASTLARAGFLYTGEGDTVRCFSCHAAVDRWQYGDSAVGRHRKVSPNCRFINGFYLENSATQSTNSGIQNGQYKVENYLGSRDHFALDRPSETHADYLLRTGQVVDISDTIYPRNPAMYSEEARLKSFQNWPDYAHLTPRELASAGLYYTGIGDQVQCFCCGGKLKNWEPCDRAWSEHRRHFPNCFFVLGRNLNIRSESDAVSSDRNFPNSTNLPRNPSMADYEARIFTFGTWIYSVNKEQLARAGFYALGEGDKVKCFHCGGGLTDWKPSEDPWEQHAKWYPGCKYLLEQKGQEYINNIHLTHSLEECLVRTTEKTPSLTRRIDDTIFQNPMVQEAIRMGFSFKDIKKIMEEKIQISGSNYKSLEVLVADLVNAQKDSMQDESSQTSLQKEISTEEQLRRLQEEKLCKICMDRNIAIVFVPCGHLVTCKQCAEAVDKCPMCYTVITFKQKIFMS

| SMILES | z-score [1] | z-score [2] | z-score [3] | z-score [4] | z-score [5] | z-score [6] | z-score [7] | z-score [8] | z-score [9] | z-score [10] | z-score [11] | z-score [12] | z-score [13] | composite z-score [14] | z-score [15] | z-score [16] | z-score [17] | z-score [18] | z-score [19] | composite z-score [20] |
| --- | --- | --- | --- | --- | --- | --- | --- | --- | --- | --- | --- | --- | --- | --- | --- | --- | --- | --- | --- | --- |
| NCCCCCCNC(=O)[C@@H]1C[C@@H]2C(=O)N[C@@H](CCCCN)C(=O)N2[C@@H]1c1cccc(OCCO)c1 | 0.892 | -0.452 | 0.514 | 0.835 | 0.986 | 0.0199 | 0.759 (inactive) | -0.639 | -0.451 | 0.551 (inactive) | 1.1 | 0.0813 (inactive) | 0.193 (inactive) | 0.169 (inactive) | -0.931 (inactive) | 0.58 (inactive) | 0.398 (inactive) | 0.756 (inactive) | 0.685 | 2.72 |
| COc1ccc(-c2nc(-c3ccccc3)c3c(c2C)CO[Si]3(C(C)C)C(C)C)cn1 | -0.0364 | -0.628 | -0.292 | -1.03 | -3.63 | -0.922 | -1.72 (inactive) | -0.443 | -0.294 | 1.95 (inactive) | 0.539 | 0.232 (inactive) | 0.151 (inactive) | 0.366 (inactive) | 1.35 (inactive) | -0.278 (inactive) | -0.512 (inactive) | -0.329 (inactive) | -0.82 | -0.0943 |
| COCCOC(=O)N1C(=O)[C@@]2(c3cc(C#Cc4ccc(OC)cc4)ccc31)[C@H](C(=O)Nc1nc3ccccc3s1)[C@H]1C(=O)O[C@H](c3ccccc3)[C@H](c3ccccc3)N1[C@@H]2c1ccc(O)cc1 | 0.373 | 1.31 | -0.375 | -1.18 | -1 | -2.78 | 1.1 (inactive) | -0.544 | -0.766 | 0.0344 (inactive) | -0.154 | -0.43 (inactive) | 0.529 (inactive) | 1.17 (inactive) | 0.609 (inactive) | 0.735 (inactive) | 0.275 (inactive) | -0.591 (inactive) | 0.85 | 0.012 |
| COC(=O)[C@@]1(Cc2ccccc2)[C@H]2c3cc(C(=O)N(C)C)n(CCc4ccc(O)c(OC)c4)c3C[C@H]2CN1C(=O)c1ccccc1 | 0.0634 | -0.121 | 0.343 | -1.32 | -0.0242 | -0.533 | -0.9 (inactive) | -0.665 | -0.241 | 0.641 (inactive) | 0.0393 | 0.483 (inactive) | -0.207 (inactive) | -0.487 (inactive) | 0.454 (inactive) | 0.194 (inactive) | -0.514 (inactive) | -0.253 (inactive) | 0.0379 | -0.0373 |
| NC(=O)N1C(=O)C2C(C1=O)C1C=C(CCCO)C2C(c2cccs2)N1Cc1cccc(OC(F)(F)F)c1 (stereo not given) | 0.604 | 0.151 | -0.4 | -2.98 | -1.11 | -0.339 | -0.678 (inactive) | 0.146 | 1.37 | 0.48 (inactive) | 0.0214 | -3.57 (inactive) | -0.637 (inactive) | -0.376 (inactive) | -0.223 (inactive) | 0.199 (inactive) | -0.205 (inactive) | -0.692 (inactive) | -0.18 | 0.195 |
| COC(=O)c1c(CC[C@@H](CO)NC(=O)N2CCC[C@H]2Cn2cc(Cc3ccccc3)nn2)oc(C(C)=O)c1C(=O)OC | -0.105 | -0.25 | -0.904 | 0.823 | -1.41 | -0.123 | -0.0157 (inactive) | 0.127 | -0.236 | 0.435 (inactive) | 0.448 | -1.36 (inactive) | -0.362 (inactive) | -0.378 (inactive) | -1.27 (inactive) | -0.245 (inactive) | 0.745 (inactive) | 0.312 (inactive) | -0.394 | 0 |
| CC(C)(C)OC(=O)CC[C@@]1(C(=O)NCc2ccccc2)N=C(c2ccc(OCCCO)cc2)O[C@@H]1c1ccccc1N=[N+]=[N-] | -0.365 | 1.55 | -0.258 | -1.68 | -1.41 | 0.515 | 1.35 (inactive) | -1.01 | 0.24 | -0.682 (inactive) | -0.409 | 0.381 (inactive) | -1.36 (inactive) | 1.45 (inactive) | 1.2 (inactive) | 1.99 (inactive) | 2.98 (inactive) | 0.914 (inactive) | -0.362 | 0.23 |
| COCCCNC(=O)[C@]1(CCS(=O)(=O)c2ccccc2)N=C(c2ccc(OCCCO)cc2)O[C@@H]1c1ccccc1N=[N+]=[N-] | 0.76 | 0.108 | 0.683 | -1.41 | -0.311 | -0.0945 | -0.594 (inactive) | -0.986 | -0.754 | 0.265 (inactive) | 0.129 | 0.0817 (inactive) | -0.458 (inactive) | 0.887 (inactive) | 0.413 (inactive) | 0.771 (inactive) | 0.357 (inactive) | 0.0059 (inactive) | -0.998 | -0.199 |
| CCOC(=O)c1ccc(NC(=O)O[C@H]2[C@H](OC(=O)Nc3ccc4c(c3)OCO4)[C@H](OC(=O)Nc3ccc4c(c3)OCO4)[C@@H](OC)O[C@@H]2CO)cc1 | -0.83 | 0.529 | -1.02 | -0.982 | -1.21 | -0.691 | -0.289 (inactive) | -0.576 | -1.09 | -0.824 (inactive) | -1.09 | 1.12 (inactive) | -1.55 (inactive) | -0.57 (inactive) | 0.95 (inactive) | 1.57 (inactive) | 1.11 (inactive) | 0.311 (inactive) | -1.36 | 0.32 |
